PubChem BioAssay (NCATS)
Inconclusive results are not listed. Unmarked numbers belong to inactive results. Calls of active or inactive are those of the source. Calls come from the whole dose curve; as a rule, active = well fitted cell-killing curve with a large enough effect; inconclusive = small, poorly fitted or top-dose-only effect, or effect the other way; inactive = no such curve, though single readings can be large or run the other way.

Experiments:
[1] = Quantitative High-Throughput drug screen in 47 multiple myeloma cell lines against the NCATS MIPE library collection: FR4_PLB cell viability assay (AID 1918924; note: nearly all actives have a fitted effect of over 35% in size)
Outline: (§1)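 Luminescent ATP measurement with CellTiter-Glo gives viability, scaled between DMSO-only wells (100%) and media-only wells (0%). Cells, 500 per well, faced library compounds for 48 hours at 37C.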

[2] = Quantitative High-Throughput drug screen in 47 multiple myeloma cell lines against the NCATS MIPE library collection: Delta47_JCRB cell viability assay (AID 1918925; note: nearly all actives have a fitted effect of over 45% in size)
Outline: (§2)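 Approved and investigational drugs from MIPE 4.0 were added by pin tool to 500 cells per well. After 48 hours at 37C, ATP-based CellTiter-Glo luminescence indicated remaining viability.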

[3] = Quantitative High-Throughput drug screen in 47 multiple myeloma cell lines against the NCATS MIPE library collection: EJM_DSMZ cell viability assay (AID 1918926; note: nearly all actives have a fitted effect of over 30% in size)
Outline: as §2

[4] = Quantitative High-Throughput drug screen in 47 multiple myeloma cell lines against the NCATS MIPE library collection: ARD_JJKsccE7 cell viability assay (AID 1918929)
Outline: as §2

[5] = Quantitative High-Throughput drug screen in 47 multiple myeloma cell lines against the NCATS MIPE library collection: Karpas620_DSMZ cell viability assay (AID 1918959); note: nearly all actives have a fitted effect of over 30% in size
Outline: as §1

[6] = Quantitative High-Throughput drug screen in 47 multiple myeloma cell lines against the NCATS MIPE library collection: AMO1_DSMZ cell viability assay (AID 1918927; note: nearly all actives have a fitted effect of over 30% in size)
Outline: as §2

[7] = Quantitative High-Throughput drug screen in 47 multiple myeloma cell lines against the NCATS MIPE library collection: ARP1_JJKsccF8 cell viability assay (AID 1918928; note: nearly all actives have a fitted effect of over 40% in size)
Outline: (§3)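 ATP readout (CellTiter-Glo), 48 h drug incubation, 37 °C/5% CO2, 500 cells per well; normalisation to DMSO (100%) and media-only (0%) controls.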

[8] = Quantitative High-Throughput drug screen in 47 multiple myeloma cell lines against the NCATS MIPE library collection: KMM1_JCRB cell viability assay (AID 1918960); note: nearly all actives have a fitted effect of over 30% in size
Outline: as §3
Potency is the fitted concentration of half-maximal effect.

OCc1ccccc1O[C@@H]1O[C@H](CO)[C@H](O)[C@H](O)[C@H]1O
Potency [1]: inactive | Potency [2]: 13.2 µM (active) | Potency [3]: 10.5 µM (active) | Potency [4]: inactive | Potency [5]: inactive

CCOC(=O)N1CCN([N+]([O-])=NOc2ccc([N+](=O)[O-])cc2C#N)CC1
Potency [1]: 0.743 µM (active) | Potency [2]: 1.05 µM (active) | Potency [6]: 1.05 µM (active) | Potency [7]: 1.05 µM (active) | Potency [4]: 0.833 µM (active) | Potency [8]: 1.18 µM (active)

Cn1c(Nc2ccc(C(F)(F)F)cc2)nc2cc(Oc3ccnc(-c4ncc(C(F)(F)F)[nH]4)c3)ccc21
Potency [1]: 18.7 µM (active) | Potency [2]: 0.662 µM (active) | Potency [6]: 9.35 µM (active) | Potency [7]: 20.9 µM (active) | Potency [4]: 16.6 µM (active) | Potency [8]: 16.6 µM (active)

Cc1cc(-c2nnc3n2CCCCC3)c(C)n1-c1ccccc1
Potency [1]: inactive | Potency [2]: inactive | Potency [6]: inactive | Potency [7]: inactive | Potency [4]: inactive

CC(C)C[C@H](NC(=O)CNC(=O)c1cc(Cl)ccc1Cl)B1OC(=O)CC(CC(=O)O)(C(=O)O)O1 (some centres not stated)
Potency [1]: 0.0418 µM (active) | Potency [2]: 0.0332 µM (active) | Potency [6]: 0.0235 µM (active) | Potency [7]: 0.0332 µM (active) | Potency [4]: 0.0526 µM (active) | Potency [8]: 0.0418 µM (active)

CC(=O)O[C@H]1C[C@@H]2CC[C@H]3[C@H]4C[C@H]([N+]5(C)CCCCC5)[C@@H](OC(C)=O)[C@@]4(C)CC[C@@H]3[C@@]2(C)C[C@H]1[N+]1(C)CCCCC1
Potency [1]: inactive | Potency [2]: inactive | Potency [3]: inactive | Potency [4]: inactive | Potency [5]: inactive | Potency [8]: inactive

CCN(CC)CCNC(=O)c1c(C)[nH]c(C=C2C(=O)Nc3ccc(F)cc32)c1C
Potency [1]: 10.8 µM (active) | Potency [2]: 1.52 µM (active) | Potency [6]: 3.4 µM (active) | Potency [7]: 4.81 µM (active) | Potency [4]: 2.15 µM (active) | Potency [5]: 4.81 µM (active) | Potency [8]: 3.82 µM (active)

CN(CC(=O)N(Cc1ccc(C2CCCCC2)cc1)c1ccc(C(=O)O)c(O)c1)S(=O)(=O)c1c(F)c(F)c(F)c(F)c1F
Potency [1]: 20.9 µM (active) | Potency [2]: 5.9 µM (active) | Potency [6]: 5.26 µM (active) | Potency [7]: 23.5 µM (active) | Potency [4]: 11.8 µM (active) | Potency [5]: 2.96 µM (active) | Potency [8]: 10.5 µM (active)

Nc1ccn(C[C@@H](CO)OCP(=O)(O)O)c(=O)n1
Potency [1]: inactive | Potency [2]: inactive | Potency [6]: inactive | Potency [7]: inactive | Potency [8]: inactive

C[C@]12CCC(=O)C=C1[C@@H]1CC1[C@H]1[C@H]3[C@@H]4C[C@H]4[C@@]4(CCC(=O)O4)[C@@]3(C)CC[C@H]12 (some centres not stated)
Potency [1]: inactive | Potency [2]: inactive | Potency [3]: inactive | Potency [4]: 18.7 µM (active) | Potency [8]: 20.9 µM (active)

C=C1C(=CC=C2CCC[C@]3(C)[C@@H]([C@H](C)CCCC(C)(C)O)CC[C@@H]23)C[C@@H](O)C[C@@H]1O
Potency [1]: 14.8 µM (active) | Potency [2]: 9.35 µM (active) | Potency [3]: 2.35 µM (active) | Potency [4]: 4.18 µM (active) | Potency [8]: 4.69 µM (active)

CCC(C(=O)O)C1CCC(C)C(C(C)C(O)C(C)C(=O)C(CC)C2OC3(C=CC(O)[C@@]4(CC[C@](C)(C5CC[C@@](O)(CC)C(C)O5)O4)O3)C(C)CC2C)O1 (some centres not stated)
Potency [1]: 16.6 µM (active) | Potency [2]: 4.69 µM (active) | Potency [6]: 0.132 µM (active) | Potency [4]: 0.209 µM (active)

O=C(CCCCCCC(=O)Nc1cccnc1)NO
Potency [1]: 2.35 µM (active) | Potency [2]: 2.96 µM (active) | Potency [6]: 2.35 µM (active) | Potency [7]: 2.35 µM (active) | Potency [4]: 3.32 µM (active) | Potency [5]: 7.43 µM (active) | Potency [8]: 1.66 µM (active)

C[C@H](NCc1ccc(OCc2cccc(F)c2)cc1)C(N)=O
Potency [1]: 16.6 µM (active) | Potency [2]: 2.09 µM (active) | Potency [6]: 9.35 µM (active) | Potency [7]: 7.43 µM (active) | Potency [4]: 5.26 µM (active) | Potency [5]: 3.72 µM (active) | Potency [8]: 6.62 µM (active)

COc1cc(OC)c(C=CS(=O)(=O)Cc2ccc(OC)c(NCC(=O)O)c2)c(OC)c1
Potency [1]: 0.118 µM (active) | Potency [2]: 0.148 µM (active) | Potency [6]: 0.0332 µM (active) | Potency [7]: 0.372 µM (active) | Potency [4]: 0.0743 µM (active) | Potency [8]: 0.0743 µM (active)

COc1cc(C)c(Sc2cnc(NC(=O)c3ccc(CNC(C)C(C)(C)C)cc3)s2)cc1C(=O)N1CCN(C(C)=O)CC1 (configuration not stated)
Potency [1]: 20.9 µM (active) | Potency [2]: 2.09 µM (active) | Potency [3]: 18.7 µM (active) | Potency [4]: 4.69 µM (active) | Potency [5]: 8.33 µM (active) | Potency [8]: 3.32 µM (active)

CS[C@H]1SC[C@@H]2C(=O)N(C)[C@H](C(C)C)C(=O)OC[C@H](NC(=O)c3cnc4ccccc4n3)C(=O)N[C@H](C)C(=O)N(C)[C@@H]1C(=O)N(C)[C@H](C(C)C)C(=O)OC[C@H](NC(=O)c1cnc3ccccc3n1)C(=O)N[C@H](C)C(=O)N2C
Potency [1]: 0.0042 µM (active) | Potency [2]: 0.001 µM (active) | Potency [3]: 0.0059 µM (active) | Potency [5]: 0.001 µM (active)

COc1ccc(C[C@@H](C)[C@@H](C)Cc2ccc(OC)c(OC)c2)cc1OC
Potency [1]: 0.118 µM (active) | Potency [2]: 0.296 µM (active) | Potency [8]: 0.235 µM (active)

Cn1cc(CNCC2CCN(c3ncc(C(=O)NO)cn3)CC2)c2ccccc21
Potency [1]: 0.0264 µM (active) | Potency [2]: 0.0743 µM (active) | Potency [7]: 0.0166 µM (active) | Potency [4]: 0.0526 µM (active) | Potency [5]: 0.105 µM (active) | Potency [8]: 0.0418 µM (active)

COc1cc(C(C)C)c(Oc2cnc(NC(CO)CO)nc2N)cc1I
Potency [1]: 5.26 µM (active) | Potency [3]: 0.469 µM (active) | Potency [6]: 14.8 µM (active) | Potency [7]: inactive

O=C(NNC(=O)c1ccc(CNS(=O)(=O)c2ccc(F)c(Cl)c2)cc1)c1ccccc1
Potency [1]: inactive | Potency [3]: inactive | Potency [6]: inactive | Potency [7]: inactive | Potency [4]: inactive | Potency [5]: inactive | Potency [8]: inactive
